Measured values: PubChem BioAssay
Active and inactive are the calls of the source.

Legend:
Albumin (Bos taurus) = Albumin (Bos taurus) (UniProt P02769); experiment: compounds binding labelled BSA control protein – biochemical, small-molecule microarray, Alexa647 label, 635/667 nm fluorescence, artefact control for SMM control protein annotation, profiling panel (AID 1118); conditions: BSA-A647 binding, fluorescence 635 nm, higher = more signal;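 further: score merges 667 nm emission intensity and signal-to-noise per printed compound spot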
[1] = probe aXIP binding to arrayed compounds – biochemical, NeuroSMM set, 635/667 nm fluorescence, primary screen (AID 1119); conditions: small-molecule microarray, higher = more signal, called active from +8 up or from −8 down;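 further: probe is the protein aXip251-270 applied at 1 µg/mL to compound-printed slides; binding of probe to printed compounds measured as 667 nm fluorescence plus signal to noise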
[2] = probe aNOTCH3 binding on compound microarray – biochemical, small-molecule microarray, 635/667 nm fluorescence, primary screen (AID 1120); conditions: higher = more signal;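 further: probe is a biotin-tagged antibody raised against NOTCH3 rather than NOTCH3 protein; score merges spot fluorescence near 667 nm with spot signal to noise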
[3] = probe aNOTCH2 binding on compound microarray – biochemical, small-molecule microarray, 635/667 nm fluorescence, primary screen (AID 1121); conditions: higher = more signal;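 further: score merges feature fluorescence read at 667 nm with its signal to noise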
[4] = target: Carbonic anhydrase 2 (Homo sapiens) (UniProt P00918); experiment: compounds binding carbonic anhydrase 2 – biochemical, small-molecule microarray, Alexa647-labelled CAII, profiling panel (AID 1122); conditions: CAII-A647 binding fluorescence, higher = more signal
[5] = COS7 lysate on small-molecule microarray, probe aHis, 635 nm (AID 1123); conditions: COS7 cell lysate, fluorescence, higher = more signal;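 further: z-score combines 667nm fluorescence intensity with signal-to-noise per printed compound spot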
[6] = probe aLAP1 signal on lysate-treated microarray – cell lysate, small-molecule microarray, COS7 lysate, primary screen (AID 1124); conditions: probe aLAP1, fluorescence, higher = more signal;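 further: lysate comes from COS7 cells expressing LAP1 and is applied at 0.3 µg/mL; score merges spot fluorescence near 667 nm with signal-to-noise over triplicate slides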
Sam68 (KHDRBS1) = experiment: compounds binding KHDRBS1 protein – biochemical, small-molecule microarray, 635 nm fluorescence, primary screen (AID 1125); conditions: higher = more signal;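 further: score merges 667 nm channel intensity with signal to noise over triplicate slides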
[7] = system: Chordin-like protein 2 (CHRDL2); experiment: compounds binding chordin-like 2 – biochemical, small-molecule microarray, 635 nm fluorescence, primary screen (AID 1126); conditions: fluorescence 635 nm, higher = more signal;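 further: printed compound slides probed with Chrdl2 protein at 4 µg/mL for 1 h at 4 C; score merges 667 nm emission intensity with signal to noise over three replicate slides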
[8] = target: Concanavalin-A (Canavalia ensiformis) (UniProt P02866); experiment: compounds binding concanavalin A lectin – biochemical, small-molecule microarray, Alexa647 label, 635 nm, artefact control for SMM control protein annotation, primary screen (AID 1127); conditions: ConA-A647 binding fluorescence, higher = more signal;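 further: z combines 667 nm emission intensity with signal-to-noise across three replicate slides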
[9] = compounds binding Alexa647 anti-His antibody – biochemical, small-molecule microarray, 635 nm fluorescence, artefact control for SMM control protein annotation, primary screen (AID 1128); conditions: higher = more signal;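 further: score merges feature fluorescence with signal-to-noise for each printed compound spot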
[10] = system: Human papillomavirus type 1a E7 protein (residues 1-88); experiment: HPV1a E7 small-molecule binders, primary screen, biochemical, small-molecule microarray, residues 1-88, 635 nm (AID 1129); conditions: small-molecule microarray binding, fluorescence 635 nm; higher = more signal
[11] = target: Focal adhesion kinase 1 (Homo sapiens) (UniProt Q05397); experiment: PTK2 protein binding on printed compound slides – biochemical, small-molecule microarray, 635/667 nm fluorescence, BSA, DTT, primary screen (AID 1130); conditions: 635 nm fluorescence, higher = more signal;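 further: composite of spot emission at 667 nm and signal to noise over triplicate slides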
[12] = system: Fibrinogen (Alexa647-labelled); experiment: Alexa647-fibrinogen binding to printed small molecules – biochemical, small-molecule microarray, 635/667 nm fluorescence, artefact control for SMM control-protein annotation, profiling panel (AID 1131); conditions: fibrinogen-A647 binding fluorescence, higher = more signal;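 further: z-score merges 667 nm fluorescence with per-spot signal-to-noise over triplicate slides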
[13] = target: Follistatin (Homo sapiens) (UniProt P19883); experiment: FST protein binding to printed compounds – biochemical, small-molecule microarray, 635/667 nm fluorescence, primary screen (AID 1132); conditions: 635 nm fluorescence, higher = more signal
[14] = target: Fibroblast growth factor 2 (Homo sapiens) (UniProt P09038); experiment: basic fibroblast growth factor binding to printed compounds – biochemical, small-molecule microarray, 635/667 nm fluorescence, primary screen (AID 1133); conditions: FGF2, fluorescence 635/667, higher = more signal
[15] = JC-1 mitochondrial potential readout, lung cancer cells – cell-based, A549, JC-1 fluorescence, basal, 24 h, 100 nL, profiling panel (AID 1138); conditions: higher = more signal;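 further: A549 lung adenocarcinoma cells under basal conditions with no added stimulus; test concentration not given here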
Lefty1 = Lefty1 protein binding to printed compounds – biochemical, small-molecule microarray, 635/667 nm fluorescence, primary screen (AID 1139); conditions: fluorescence 635/667, higher = more signal
[16] = system: wheat germ agglutinin (Triticum aestivum), Alexa647-labelled; experiment: Alexa647-WGA lectin binding to printed small molecules – biochemical, small-molecule microarray, 635/667 nm fluorescence, artefact control for SMM control-protein annotation, profiling panel (AID 1140); conditions: WGA-A647 binding, 635 nm fluorescence, higher = more signal;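 further: score merges 667 nm feature emission with signal to noise over triplicate slides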
[17] = target: Luciferin 4-monooxygenase (Photinus pyralis) (UniProt P08659); experiment: inhibition of purified Photinus pyralis luciferase – biochemical, luminescence, purified enzyme, 2006 set, primary screen (AID 1141); conditions: purified firefly luciferase, SteadyGlo luminescence, 30 min; higher = more signal, called active from +8 up or from −8 down;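 further: cell-free assay with purified firefly luciferase at 100 ng per well in PBS; test concentration not given here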
Luciferin 4-monooxygenase (Photinus pyralis), sequence (P08659 whole entry, looked up): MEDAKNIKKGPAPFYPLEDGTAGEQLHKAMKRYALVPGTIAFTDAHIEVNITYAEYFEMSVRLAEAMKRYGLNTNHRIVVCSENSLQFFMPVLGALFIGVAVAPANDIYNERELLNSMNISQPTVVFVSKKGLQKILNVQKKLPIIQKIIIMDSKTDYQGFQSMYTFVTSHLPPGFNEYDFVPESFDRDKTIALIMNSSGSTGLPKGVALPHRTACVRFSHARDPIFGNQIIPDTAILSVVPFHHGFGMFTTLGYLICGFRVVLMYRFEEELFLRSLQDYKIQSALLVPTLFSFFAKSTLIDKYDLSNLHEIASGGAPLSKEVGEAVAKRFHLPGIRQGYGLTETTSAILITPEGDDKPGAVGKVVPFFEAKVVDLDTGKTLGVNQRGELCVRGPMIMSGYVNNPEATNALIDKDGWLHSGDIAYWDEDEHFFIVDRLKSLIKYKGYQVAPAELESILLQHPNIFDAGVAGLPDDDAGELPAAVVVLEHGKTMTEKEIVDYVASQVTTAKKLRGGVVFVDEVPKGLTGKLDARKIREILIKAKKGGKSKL

Focal adhesion kinase 1 (Homo sapiens), sequence (Q05397 whole entry, looked up): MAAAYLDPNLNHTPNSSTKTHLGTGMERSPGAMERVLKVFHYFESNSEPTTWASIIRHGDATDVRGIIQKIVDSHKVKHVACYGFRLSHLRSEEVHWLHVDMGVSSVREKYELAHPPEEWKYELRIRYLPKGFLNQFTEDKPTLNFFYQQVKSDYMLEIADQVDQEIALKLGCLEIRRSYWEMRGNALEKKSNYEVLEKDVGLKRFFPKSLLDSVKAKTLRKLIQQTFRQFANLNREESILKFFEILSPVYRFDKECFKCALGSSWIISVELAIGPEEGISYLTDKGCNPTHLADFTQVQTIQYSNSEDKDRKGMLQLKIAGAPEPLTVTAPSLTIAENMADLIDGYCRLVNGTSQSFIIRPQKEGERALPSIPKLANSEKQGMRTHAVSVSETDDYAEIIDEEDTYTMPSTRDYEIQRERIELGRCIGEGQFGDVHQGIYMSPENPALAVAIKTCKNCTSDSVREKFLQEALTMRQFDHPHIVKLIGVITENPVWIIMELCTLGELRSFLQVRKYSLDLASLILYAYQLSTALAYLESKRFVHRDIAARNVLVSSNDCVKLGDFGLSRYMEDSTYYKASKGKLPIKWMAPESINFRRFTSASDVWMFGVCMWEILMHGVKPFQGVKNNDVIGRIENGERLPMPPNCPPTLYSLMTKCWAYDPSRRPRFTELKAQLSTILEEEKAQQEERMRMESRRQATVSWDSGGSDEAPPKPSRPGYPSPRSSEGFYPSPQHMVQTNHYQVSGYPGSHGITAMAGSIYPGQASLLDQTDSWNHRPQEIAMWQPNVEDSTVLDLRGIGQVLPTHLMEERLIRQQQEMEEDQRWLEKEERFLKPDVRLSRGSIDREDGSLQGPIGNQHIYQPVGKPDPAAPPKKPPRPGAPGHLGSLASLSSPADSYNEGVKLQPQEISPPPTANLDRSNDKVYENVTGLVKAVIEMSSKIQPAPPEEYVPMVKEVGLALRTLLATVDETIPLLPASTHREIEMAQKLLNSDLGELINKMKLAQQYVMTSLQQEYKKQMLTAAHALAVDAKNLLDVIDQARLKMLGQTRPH
Fibroblast growth factor 2 (Homo sapiens), sequence (P09038 whole entry, looked up): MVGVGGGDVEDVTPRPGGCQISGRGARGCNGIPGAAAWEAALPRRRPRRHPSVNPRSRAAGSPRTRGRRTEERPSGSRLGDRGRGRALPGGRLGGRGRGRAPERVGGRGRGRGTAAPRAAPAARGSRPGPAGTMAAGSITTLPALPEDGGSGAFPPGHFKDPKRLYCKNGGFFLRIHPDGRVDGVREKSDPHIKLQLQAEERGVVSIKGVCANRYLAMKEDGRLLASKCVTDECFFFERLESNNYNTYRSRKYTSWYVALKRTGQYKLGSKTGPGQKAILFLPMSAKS
Albumin (Bos taurus), sequence (P02769 whole entry, looked up): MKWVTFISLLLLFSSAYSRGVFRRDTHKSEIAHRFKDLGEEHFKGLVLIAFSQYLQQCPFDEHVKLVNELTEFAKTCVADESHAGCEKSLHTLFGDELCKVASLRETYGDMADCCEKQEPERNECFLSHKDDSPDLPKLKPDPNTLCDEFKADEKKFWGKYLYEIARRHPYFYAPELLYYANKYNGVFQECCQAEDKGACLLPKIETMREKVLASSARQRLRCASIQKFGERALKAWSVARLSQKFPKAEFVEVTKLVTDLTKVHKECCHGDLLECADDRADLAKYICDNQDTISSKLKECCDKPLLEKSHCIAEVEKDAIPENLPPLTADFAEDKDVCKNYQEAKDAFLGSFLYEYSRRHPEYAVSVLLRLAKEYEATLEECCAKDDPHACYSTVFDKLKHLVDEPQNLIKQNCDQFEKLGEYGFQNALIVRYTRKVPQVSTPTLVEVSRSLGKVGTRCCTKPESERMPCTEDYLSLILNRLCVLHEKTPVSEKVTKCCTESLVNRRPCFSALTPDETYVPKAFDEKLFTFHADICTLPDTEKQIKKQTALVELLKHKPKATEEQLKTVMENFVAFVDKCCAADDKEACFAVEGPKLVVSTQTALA
Concanavalin-A (Canavalia ensiformis), sequence (P02866 whole entry, looked up): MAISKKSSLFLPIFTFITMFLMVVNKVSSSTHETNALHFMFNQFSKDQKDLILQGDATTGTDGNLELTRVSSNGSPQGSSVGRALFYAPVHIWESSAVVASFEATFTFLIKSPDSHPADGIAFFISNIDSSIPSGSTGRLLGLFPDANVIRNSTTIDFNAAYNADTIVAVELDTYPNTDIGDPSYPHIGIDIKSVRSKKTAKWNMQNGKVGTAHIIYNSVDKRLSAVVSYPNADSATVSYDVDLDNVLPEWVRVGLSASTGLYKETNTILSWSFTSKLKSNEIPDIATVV
Follistatin (Homo sapiens), sequence (P19883 whole entry, looked up): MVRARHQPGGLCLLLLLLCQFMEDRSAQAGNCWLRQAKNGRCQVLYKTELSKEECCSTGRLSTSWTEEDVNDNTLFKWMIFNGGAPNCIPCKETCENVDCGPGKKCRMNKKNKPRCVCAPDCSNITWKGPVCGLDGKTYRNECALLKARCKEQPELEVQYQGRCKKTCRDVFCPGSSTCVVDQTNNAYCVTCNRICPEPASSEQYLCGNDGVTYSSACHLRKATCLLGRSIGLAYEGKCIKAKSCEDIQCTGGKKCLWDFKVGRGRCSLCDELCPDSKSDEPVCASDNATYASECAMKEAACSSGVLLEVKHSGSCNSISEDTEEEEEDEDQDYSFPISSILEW

Compound | composite z-score (Albumin (Bos taurus)) | composite Z-score [1] | composite z-score [2] | composite z-score [3] | composite z-score [4] | composite z-score [5] | composite z-score [6] | composite z-score (Sam68 (KHDRBS1)) | composite z-score [7] | composite z-score [8] | composite z-score [9] | composite z-score [10] | composite z-score [11] | composite z-score [12] | composite z-score [13] | composite z-score [14] | z-score [15] | composite z-score (Lefty1) | composite z-score [16] | z-score [17]
CC1(C)OB(/C=C\CC(OC(=O)c2ccncc2)c2ccccc2)OC1(C)C (stereo not given) | 0.152 | 0.142 (inactive) | -0.0345 | -0.0464 | 0.918 | 0.677 | 0.953 | 0.426 | 0.381 | -0.305 | 1.33 | 0.22 | -0.113 | -0.857 | -0.397 | -1.03 | -0.242 | -1.2 | -1.28 | -0.0512 (inactive)
COc1ccc([Si](C)(C)[C@@H]2[C@@H](CC(=O)N3Cc4ccccc4C[C@H]3CO)O[C@]3(C(=O)N(Cc4ccc(I)cc4)c4ccccc43)[C@H]2C)cc1 | -0.145 | 0.26 (inactive) | 0.0676 | -0.133 | 0.284 | 0.583 | -0.098 | 1 | 1.35 | 0.957 | 0.521 | 0.963 | 0.0916 | 0.838 | 1.59 | 1.65 | -0.26 | 1.58 | 0.373 | 0.798 (inactive)
C=CC[C@]1(C(N)=O)N=C(c2ccc(OCCCO)cc2)O[C@H]1c1ccccc1N=[N+]=[N-] | 0.601 | 1.13 (inactive) | 0.067 | -0.0586 | 0.79 | 2.53 | 0.87 | 0.994 | 0.783 | 0.883 | 1.98 | 0.766 | -0.336 | 0.753 | 1.12 | 0.812 | 1.62 | -0.0005 | 0.762 | -14.1 (active)
C=CC[C@]12N=C(c3ccc(OCCCO)cc3)O[C@H]1c1ccccc1N(CCC)C2=O | -0.0791 | 1.91 (inactive) | 0.467 | 0.14 | 0.705 | 2.85 | 0.674 | 1.29 | 1.2 | 1.09 | 2.3 | 0.917 | 0.685 | 0.488 | 1.46 | 1.35 | 0.948 | 0.613 | 0.954 | -3.66 (inactive)
C[C@]1(C(=O)NCC(F)(F)F)c2ccccc2C(=O)N(Cc2cc(C(F)(F)F)cc(C(F)(F)F)c2)[C@H]1c1ccc(CO)cc1 | 0.154 | 0.196 (inactive) | -0.154 | -0.0226 | 0.306 | 1.11 | 0.108 | 0.1 | -0.404 | -0.522 | 0.0266 | 0.416 | 0.0715 | 0.412 | -0.0478 | 0.292 | 1.23 | -0.541 | -0.174 | -1.17 (inactive)
COCCCNC(=O)[C@@]1(Cc2ccccc2I)c2ccccc2C(=O)N(Cc2ccccc2C(F)(F)F)[C@H]1c1ccc(CO)cc1 | 0.251 | 0.29 (inactive) | -0.136 | -0.148 | 0.487 | 1.85 | -0.462 | 0.302 | -1.44 | -0.375 | 0.611 | 0.742 | -0.0483 | 0.0568 | 0.672 | -0.742 | 0.104 | -1.15 | -0.107 | 0.636 (inactive)
CC(C)C[C@@H]1NC(=O)[C@@H]2C[C@H](C(=O)NCCCCCCNC(=O)CS)[C@H](c3ccc(O)cc3)N2C1=O | -0.025 | 0.0101 (inactive) | 0.133 | -0.0817 | 0.706 | 1.91 | 0.655 | 1.28 | 1.26 | 0.995 | 2.1 | 1.28 | 0.116 | 0.913 | 1.46 | 1.62 | -1.16 | 1.41 | 0.907 | -0.677 (inactive)
C=CCNC(=O)[C@H]1[C@@H]2C(=O)O[C@@H](c3ccccc3)[C@@H](c3ccccc3)N2[C@@H](c2ccc(O)cc2)[C@]12C(=O)N(C(=O)OCCOC)c1ccc(C#Cc3ccc(OC)cc3)cc12 | 0.451 | -0.0437 (inactive) | 0.0271 | -0.112 | 0.382 | 0.428 | 0.5 | 0.934 | -0.142 | 0.876 | 0.91 | 1.13 | 0.319 | 0.658 | 0.751 | 0.817 | -1.33 | 0.402 | 0.58 | 0.39 (inactive)
